What was measured:
Experiment in all cases: log2 ratio of Biotin-Ahx-Ub-VS probe labelling (fragment/DMSO); higher = less target engagement (more negative = stronger competition), active = hit call of the paper (q ≤ 0.05, log2 ratio ≤ -1)
Settings in all cases: compound concentration: 200 uM; treatment time: 3 h
[1] = biological target: T1, USP19 (UniProt O94966)
T1 sequence (whole entry): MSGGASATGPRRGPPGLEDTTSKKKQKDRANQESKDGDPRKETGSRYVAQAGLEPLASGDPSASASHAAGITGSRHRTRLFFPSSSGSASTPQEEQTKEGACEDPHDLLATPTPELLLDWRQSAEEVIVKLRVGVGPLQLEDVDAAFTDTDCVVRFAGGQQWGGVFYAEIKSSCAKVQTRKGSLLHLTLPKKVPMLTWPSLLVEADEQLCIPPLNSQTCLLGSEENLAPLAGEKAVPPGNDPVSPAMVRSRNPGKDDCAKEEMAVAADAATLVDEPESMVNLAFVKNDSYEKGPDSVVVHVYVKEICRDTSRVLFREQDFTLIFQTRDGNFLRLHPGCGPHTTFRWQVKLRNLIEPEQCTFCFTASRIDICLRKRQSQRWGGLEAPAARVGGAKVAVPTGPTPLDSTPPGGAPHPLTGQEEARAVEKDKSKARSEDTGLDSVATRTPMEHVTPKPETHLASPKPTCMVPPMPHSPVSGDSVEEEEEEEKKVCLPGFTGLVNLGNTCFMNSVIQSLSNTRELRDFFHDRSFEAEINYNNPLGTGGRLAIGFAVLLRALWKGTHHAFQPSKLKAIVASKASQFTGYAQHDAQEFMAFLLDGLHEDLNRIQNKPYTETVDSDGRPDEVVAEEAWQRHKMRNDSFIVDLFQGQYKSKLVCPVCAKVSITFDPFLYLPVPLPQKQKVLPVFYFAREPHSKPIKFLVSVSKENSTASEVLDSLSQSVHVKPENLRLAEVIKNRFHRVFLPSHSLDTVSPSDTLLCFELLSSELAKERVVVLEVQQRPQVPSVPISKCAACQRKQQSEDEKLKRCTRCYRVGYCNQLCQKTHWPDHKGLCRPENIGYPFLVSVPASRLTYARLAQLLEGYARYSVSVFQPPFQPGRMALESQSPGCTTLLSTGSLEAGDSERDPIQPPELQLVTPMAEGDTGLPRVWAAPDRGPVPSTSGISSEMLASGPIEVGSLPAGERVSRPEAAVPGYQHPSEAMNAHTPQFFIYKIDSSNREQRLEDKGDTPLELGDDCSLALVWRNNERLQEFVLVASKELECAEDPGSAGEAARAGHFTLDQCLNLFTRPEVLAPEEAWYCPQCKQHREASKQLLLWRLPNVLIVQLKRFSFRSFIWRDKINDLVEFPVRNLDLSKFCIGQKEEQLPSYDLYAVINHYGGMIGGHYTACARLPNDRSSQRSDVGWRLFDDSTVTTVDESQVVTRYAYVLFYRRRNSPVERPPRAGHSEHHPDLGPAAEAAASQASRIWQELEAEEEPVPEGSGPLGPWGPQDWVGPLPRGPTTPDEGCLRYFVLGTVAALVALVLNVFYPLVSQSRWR
How it was run: (§1)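 HEK293T lysate in Tris/CHAPS/IGEPAL buffer with protease inhibitors (495 µg per sample) was given fragment at 200 µM or vehicle for 3 h, in triplicate. It then received Biotin-Ahx-Ub-VS at 0.5 µM final for 1 h. Labelled DUBs were NeutrAvidin-enriched, digested with LysC and trypsin, and run by diaPASEF LC-MS/MS. Values are average log2 fragment/vehicle ratios by unpaired t-test on global-median-normalised Spectronaut quantities of proteins with ≥2 unique peptides.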

[2] = biological target: T2, USP22 (UniProt Q9UPT9)
T2 sequence (whole entry): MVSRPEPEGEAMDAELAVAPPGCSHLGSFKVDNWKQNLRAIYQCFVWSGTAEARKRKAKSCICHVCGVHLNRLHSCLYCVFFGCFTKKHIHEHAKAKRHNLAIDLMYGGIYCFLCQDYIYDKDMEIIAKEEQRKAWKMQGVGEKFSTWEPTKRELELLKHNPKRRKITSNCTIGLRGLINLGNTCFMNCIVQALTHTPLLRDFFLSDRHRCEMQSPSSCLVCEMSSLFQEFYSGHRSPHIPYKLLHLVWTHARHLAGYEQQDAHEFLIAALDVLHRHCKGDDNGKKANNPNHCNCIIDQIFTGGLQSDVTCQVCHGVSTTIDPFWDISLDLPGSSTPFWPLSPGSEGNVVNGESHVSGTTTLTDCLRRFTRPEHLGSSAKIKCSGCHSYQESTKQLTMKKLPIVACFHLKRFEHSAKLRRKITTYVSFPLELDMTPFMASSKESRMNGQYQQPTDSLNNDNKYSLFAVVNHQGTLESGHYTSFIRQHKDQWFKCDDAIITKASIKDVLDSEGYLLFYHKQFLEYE
How it was run: as §1

[3] = biological target: USP24 (UniProt Q9UPU5)
How it was run: as §1

[4] = biological target: T3, USP25 (UniProt Q9UHP3)
T3 sequence (whole entry): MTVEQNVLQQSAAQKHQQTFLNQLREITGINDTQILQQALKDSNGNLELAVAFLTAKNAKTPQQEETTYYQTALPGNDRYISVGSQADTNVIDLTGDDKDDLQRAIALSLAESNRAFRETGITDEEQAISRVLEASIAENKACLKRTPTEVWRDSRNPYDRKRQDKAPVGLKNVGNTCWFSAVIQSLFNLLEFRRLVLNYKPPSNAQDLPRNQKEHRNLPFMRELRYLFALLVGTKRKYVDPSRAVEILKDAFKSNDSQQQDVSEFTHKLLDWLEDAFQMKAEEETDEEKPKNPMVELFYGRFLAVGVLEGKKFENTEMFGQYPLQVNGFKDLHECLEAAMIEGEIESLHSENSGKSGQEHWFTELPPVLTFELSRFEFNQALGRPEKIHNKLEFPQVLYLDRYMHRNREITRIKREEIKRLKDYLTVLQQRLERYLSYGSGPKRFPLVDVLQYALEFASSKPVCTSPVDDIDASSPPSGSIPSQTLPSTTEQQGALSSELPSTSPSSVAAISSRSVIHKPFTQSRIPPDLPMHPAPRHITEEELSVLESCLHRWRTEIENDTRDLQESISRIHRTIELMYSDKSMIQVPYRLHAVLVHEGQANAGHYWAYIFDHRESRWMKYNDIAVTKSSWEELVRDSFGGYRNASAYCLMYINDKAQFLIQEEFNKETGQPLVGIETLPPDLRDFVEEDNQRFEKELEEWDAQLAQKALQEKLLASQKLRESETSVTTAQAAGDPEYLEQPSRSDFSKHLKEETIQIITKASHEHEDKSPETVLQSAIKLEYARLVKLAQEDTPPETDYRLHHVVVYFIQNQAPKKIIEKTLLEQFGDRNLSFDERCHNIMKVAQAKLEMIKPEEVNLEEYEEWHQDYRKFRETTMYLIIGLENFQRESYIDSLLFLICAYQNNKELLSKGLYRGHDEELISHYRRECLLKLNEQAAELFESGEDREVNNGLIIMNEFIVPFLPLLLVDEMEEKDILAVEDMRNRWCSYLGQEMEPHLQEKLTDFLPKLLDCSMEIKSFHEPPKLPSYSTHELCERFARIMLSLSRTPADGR
How it was run: as §1

[5] = biological target: T4, USP28 (UniProt Q96RU2)
T4 sequence (whole entry): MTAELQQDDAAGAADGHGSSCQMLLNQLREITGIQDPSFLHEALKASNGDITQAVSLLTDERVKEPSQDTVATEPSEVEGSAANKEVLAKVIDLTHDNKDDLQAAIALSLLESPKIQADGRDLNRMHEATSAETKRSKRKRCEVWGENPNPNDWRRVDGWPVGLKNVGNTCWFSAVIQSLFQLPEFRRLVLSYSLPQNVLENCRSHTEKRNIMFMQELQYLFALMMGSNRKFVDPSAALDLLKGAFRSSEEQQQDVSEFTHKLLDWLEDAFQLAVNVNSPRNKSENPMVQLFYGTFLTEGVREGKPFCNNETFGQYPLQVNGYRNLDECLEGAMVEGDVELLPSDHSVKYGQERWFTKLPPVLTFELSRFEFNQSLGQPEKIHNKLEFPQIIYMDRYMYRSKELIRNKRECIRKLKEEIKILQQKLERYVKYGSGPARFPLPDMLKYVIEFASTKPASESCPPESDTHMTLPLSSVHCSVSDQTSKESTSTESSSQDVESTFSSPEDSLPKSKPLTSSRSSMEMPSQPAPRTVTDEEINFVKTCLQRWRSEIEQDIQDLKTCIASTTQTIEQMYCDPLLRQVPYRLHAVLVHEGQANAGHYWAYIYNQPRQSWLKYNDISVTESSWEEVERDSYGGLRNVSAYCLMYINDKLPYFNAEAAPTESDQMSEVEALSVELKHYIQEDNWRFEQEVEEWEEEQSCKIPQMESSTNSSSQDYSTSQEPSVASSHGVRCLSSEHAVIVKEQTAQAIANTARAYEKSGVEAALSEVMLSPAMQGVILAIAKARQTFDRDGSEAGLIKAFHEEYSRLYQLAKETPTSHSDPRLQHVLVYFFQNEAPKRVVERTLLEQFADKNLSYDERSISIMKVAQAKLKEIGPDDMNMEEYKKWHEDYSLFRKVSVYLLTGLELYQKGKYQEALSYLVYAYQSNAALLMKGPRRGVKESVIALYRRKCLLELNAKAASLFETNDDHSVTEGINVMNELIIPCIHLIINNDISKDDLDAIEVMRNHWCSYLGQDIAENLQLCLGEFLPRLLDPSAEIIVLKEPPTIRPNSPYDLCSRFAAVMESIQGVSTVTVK
How it was run: as §1

Measured: log2 ratio of Biotin-Ahx-Ub-VS probe labelling

Chain of USP24 (Q9UPU5 whole entry): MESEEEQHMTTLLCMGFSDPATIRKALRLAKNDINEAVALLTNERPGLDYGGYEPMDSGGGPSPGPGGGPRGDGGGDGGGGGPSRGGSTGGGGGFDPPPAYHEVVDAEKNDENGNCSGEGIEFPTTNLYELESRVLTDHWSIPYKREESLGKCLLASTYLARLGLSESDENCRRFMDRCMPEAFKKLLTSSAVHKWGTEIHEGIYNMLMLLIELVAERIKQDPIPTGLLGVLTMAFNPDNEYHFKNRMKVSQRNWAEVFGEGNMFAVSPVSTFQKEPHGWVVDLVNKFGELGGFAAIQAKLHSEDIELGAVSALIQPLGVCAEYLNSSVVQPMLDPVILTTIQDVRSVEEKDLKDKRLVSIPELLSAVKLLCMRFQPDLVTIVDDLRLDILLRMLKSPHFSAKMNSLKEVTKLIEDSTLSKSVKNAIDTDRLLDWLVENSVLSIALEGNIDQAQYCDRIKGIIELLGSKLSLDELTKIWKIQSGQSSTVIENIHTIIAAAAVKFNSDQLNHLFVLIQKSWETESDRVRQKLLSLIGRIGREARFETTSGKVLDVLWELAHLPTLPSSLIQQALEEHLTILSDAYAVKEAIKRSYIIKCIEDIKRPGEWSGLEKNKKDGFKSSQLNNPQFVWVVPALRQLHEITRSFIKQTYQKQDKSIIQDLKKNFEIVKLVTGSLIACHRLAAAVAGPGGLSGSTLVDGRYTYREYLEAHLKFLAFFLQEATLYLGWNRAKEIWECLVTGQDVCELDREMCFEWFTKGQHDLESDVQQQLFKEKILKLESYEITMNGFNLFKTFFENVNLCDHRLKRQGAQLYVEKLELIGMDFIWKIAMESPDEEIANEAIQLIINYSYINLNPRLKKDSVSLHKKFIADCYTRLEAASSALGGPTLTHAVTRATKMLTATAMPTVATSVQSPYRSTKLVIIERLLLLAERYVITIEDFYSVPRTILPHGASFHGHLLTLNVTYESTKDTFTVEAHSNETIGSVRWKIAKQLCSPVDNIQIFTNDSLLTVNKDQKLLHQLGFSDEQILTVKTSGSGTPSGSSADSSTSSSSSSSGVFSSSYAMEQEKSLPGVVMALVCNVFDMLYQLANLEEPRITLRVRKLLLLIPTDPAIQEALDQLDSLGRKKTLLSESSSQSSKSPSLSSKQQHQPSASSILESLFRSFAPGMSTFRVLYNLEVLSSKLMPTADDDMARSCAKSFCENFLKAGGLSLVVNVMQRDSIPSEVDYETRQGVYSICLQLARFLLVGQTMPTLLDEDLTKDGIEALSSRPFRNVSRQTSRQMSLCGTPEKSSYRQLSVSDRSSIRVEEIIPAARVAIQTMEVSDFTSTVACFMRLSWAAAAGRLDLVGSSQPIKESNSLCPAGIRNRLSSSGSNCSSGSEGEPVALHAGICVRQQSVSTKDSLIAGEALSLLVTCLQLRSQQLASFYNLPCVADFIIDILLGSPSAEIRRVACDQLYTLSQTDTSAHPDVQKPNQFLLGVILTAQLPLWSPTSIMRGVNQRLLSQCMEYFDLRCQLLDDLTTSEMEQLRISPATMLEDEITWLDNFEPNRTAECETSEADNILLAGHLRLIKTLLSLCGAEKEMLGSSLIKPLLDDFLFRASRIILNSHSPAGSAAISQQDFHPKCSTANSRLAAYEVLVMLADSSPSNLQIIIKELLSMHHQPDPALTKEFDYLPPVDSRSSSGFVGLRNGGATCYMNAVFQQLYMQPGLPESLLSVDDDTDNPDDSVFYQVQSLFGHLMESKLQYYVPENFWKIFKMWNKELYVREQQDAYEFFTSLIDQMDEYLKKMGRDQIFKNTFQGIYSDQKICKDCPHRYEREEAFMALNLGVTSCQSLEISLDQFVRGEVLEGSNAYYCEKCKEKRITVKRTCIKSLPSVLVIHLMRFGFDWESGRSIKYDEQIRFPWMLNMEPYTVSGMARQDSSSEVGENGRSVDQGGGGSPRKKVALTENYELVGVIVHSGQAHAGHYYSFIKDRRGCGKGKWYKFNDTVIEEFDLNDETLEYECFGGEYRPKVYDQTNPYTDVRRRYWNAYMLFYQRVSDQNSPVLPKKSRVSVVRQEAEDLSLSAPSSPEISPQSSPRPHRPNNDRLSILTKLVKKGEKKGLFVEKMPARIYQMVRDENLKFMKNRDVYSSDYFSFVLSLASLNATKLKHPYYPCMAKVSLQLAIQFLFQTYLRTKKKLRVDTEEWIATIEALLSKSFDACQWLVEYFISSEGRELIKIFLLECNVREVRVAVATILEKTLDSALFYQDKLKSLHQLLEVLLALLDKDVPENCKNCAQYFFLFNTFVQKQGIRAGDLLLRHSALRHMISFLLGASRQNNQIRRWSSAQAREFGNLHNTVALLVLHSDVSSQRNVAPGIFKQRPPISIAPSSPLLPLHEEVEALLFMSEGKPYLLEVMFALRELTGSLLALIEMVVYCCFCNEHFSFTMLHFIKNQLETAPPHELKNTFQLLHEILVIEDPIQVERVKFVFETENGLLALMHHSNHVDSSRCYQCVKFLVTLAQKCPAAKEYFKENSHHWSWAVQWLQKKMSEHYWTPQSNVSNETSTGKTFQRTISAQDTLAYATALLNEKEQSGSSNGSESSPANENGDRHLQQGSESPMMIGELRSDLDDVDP

O=C(CCl)N1CCC(OCc2ccccc2F)CC1
inactive: [1] -0.0583 | [2] -0.181 | [3] -0.486 | [4] -0.163 | [5] -0.161
